EWS-Fli block = EWS/Fli transcriptional activity inhibition; A673 NR0B1-luciferase reporter, viability-normalised; inhibition, % at 12.6 µM; 0.67% of 350,000 active;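 active means mean inhibition of at least 50% after viability correction, with every replicate also passing that limit; inconclusive means mean reaches 50% but only one of two replicates passes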;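 further: firefly luciferase signal divided by Alamar Blue viability fluorescence both relative to DMSO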
TRPM1 prom inh = inhibitors of MITF-driven TRPM1 promoter in melanoma cells; 0.83% of 330,000 active; SK-MEL-5 TRPM1 promoter luciferase, 24 h; inhibition, % at 12.5 µM;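 active means mean inhibition across replicates of 60% or more, whatever share of single replicates reaches that level; inconclusive means some that reach 60%, reason not given; inactive means mean inhibition across replicates below 60%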
ABHD5-PLIN5 inh = ABHD5-PLIN5 protein interaction inhibition | Q00G26+Q8WTS1 | Split G. princeps luciferase complementation, luminescence, 4 h | inhibition, % at 4 µM | 0.78% of 360,000 active | AID 602281;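 active means inhibition above the mean inhibition across every tested compound plus 3 SD, cut at about 22% in these data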;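 further: 0% = DMSO only wells and the 100% control is not disclosed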
Target sequence (Q00G26 whole entry, looked up): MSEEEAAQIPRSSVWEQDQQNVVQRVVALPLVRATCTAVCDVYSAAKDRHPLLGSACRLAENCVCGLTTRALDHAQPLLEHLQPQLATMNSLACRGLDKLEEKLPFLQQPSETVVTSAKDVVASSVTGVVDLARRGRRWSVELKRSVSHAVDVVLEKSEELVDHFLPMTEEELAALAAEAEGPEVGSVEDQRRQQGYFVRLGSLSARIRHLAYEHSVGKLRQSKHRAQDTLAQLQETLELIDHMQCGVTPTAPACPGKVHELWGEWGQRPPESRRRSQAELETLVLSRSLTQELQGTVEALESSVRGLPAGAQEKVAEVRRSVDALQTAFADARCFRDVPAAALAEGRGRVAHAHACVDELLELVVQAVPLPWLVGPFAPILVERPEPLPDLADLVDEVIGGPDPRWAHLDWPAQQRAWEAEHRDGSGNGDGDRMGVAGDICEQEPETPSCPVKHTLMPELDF
Target sequence (Q8WTS1 whole entry, looked up): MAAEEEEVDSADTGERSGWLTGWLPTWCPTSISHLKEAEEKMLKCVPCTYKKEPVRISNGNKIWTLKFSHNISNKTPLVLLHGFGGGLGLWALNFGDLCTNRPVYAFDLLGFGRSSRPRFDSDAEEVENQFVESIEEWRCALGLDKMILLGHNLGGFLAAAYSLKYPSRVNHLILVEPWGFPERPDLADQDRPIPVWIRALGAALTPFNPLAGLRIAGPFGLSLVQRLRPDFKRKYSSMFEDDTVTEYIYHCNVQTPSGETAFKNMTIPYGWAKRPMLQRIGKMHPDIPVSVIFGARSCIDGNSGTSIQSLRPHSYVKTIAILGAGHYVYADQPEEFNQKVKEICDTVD
Shn3 inh set2 = reduces Shn3 3'UTR luciferase signal in osteoblasts | Clone20 osteoblast Shn3 3'UTR firefly luciferase, 24 h | inhibition, % at 12.5 µM | 0.52% of 360,000 active;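 active means mean inhibition of at least 75% with every replicate also reaching 75%; inconclusive means mean inhibition at least 75% but some replicate below; inactive means mean inhibition below 75%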;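 further: 0% = median of neutral control wells and 100% = pilot-screen positive control compound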
PAX8 inh HTS = inhibitors of PAX8 transcriptional activity in RMG-I cells | RMG-I TPO-luciferase reporter, SteadyGlo, 24 h | inhibition, % at 12.6 µM | 1.2% of 360,000 active | AID 652154;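 active means mean replicate inhibition at least 60% with every replicate also reaching 60%; inconclusive means only one of the two criteria is met; inactive means mean below 60% and not all replicates reaching 60%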;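 further: luciferase light reporting Pax8 driven TPO promoter activity; plate controls were median of neutral control wells for no effect and mitoxantrone controls for full effect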
Peg3 promoter = reduces Peg3 promoter-driven luciferase expression in HeLa; HeLa PEG-Prom luciferase reporter, luminescence, overnight; inhibition, % at 20 µM; 1.7% of 360,000 active; AID 588405;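 active means inhibition of at least 50% at 20 µM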
ABHD5 PLIN5 conf = confirmation of human ABHD5-PLIN5 interaction inhibitors. shares compounds with ABHD5-PLIN5 inh. biochemical ABHD5-PLIN5 interaction, luminescence. inhibition, % at 4 µM. 67% of 2,200 active. AID 651612; in the data active means inhibition above about 23%;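 further: 0% = DMSO vehicle wells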
HNF4 counter = HNF4 split-luciferase signal hit, counter-screen | shares compounds with ABHD5-PLIN5 inh | HNF4 dimerization, luminescence, biochemical | inhibition, % at 4 µM | 77% of 2,200 active | AID 651674;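 active means mean inhibition across replicate wells exceeding the computed hit threshold, cut at about 13% in these data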;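 further: light from luciferase halves that rejoin when HNF4 fusion proteins dimerize; 0% = DMSO only wells and the 100% control is not given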
DNA binder FP = binds DNA displacing acridine orange | shares compounds with EWS-Fli block | salmon sperm DNA acridine orange fluorescence polarization | AC35, µM (series often up to 68 µM), inactives show at the highest dose activity change, negative = DNA binding | 2% of 640 active | AID 720586;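 active means fitted curve reaches a 35% signal fall AC35 below twice the sample's top valid tested dose, actives reach about 48 µM in these data; inactive means the rest, including activity in the rising direction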;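 further: lower polarization ratio signals compound binding to DNA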
* = called active by the depositor. An excerpt weighted towards active compounds, which were near 3% of everything screened.

Screening CCCCCCCCn1sccc1=O returned EWS-Fli block 20, TRPM1 prom inh 22, ABHD5-PLIN5 inh 90*, Shn3 inh set2 inconclusive, Peg3 promoter 21, ABHD5 PLIN5 conf 89* and HNF4 counter 107*.
`Nc1c(C(=O)NCC2CCCO2)c2nc3ccccc3nc2n1Cc1ccco1` (stereo not given) gave EWS-Fli block 8, TRPM1 prom inh 13, ABHD5-PLIN5 inh 26*, Shn3 inh set2 14, PAX8 inh HTS -8, Peg3 promoter 29, ABHD5 PLIN5 conf 53* and HNF4 counter 45*.
Screening CCN1[C@@H]2Cn3c(ccc(-c4cccc(C(=O)N(C)C)c4)c3=O)[C@H]1[C@@H](C(=O)OC)[C@@H]2CO returned EWS-Fli block -1 and PAX8 inh HTS -20.
For CN1C2CCC1C(COC(=O)c1ccccc1)C(O)C2 (stereo not given) the results were EWS-Fli block -47, TRPM1 prom inh 3, ABHD5-PLIN5 inh -3, Shn3 inh set2 2, PAX8 inh HTS -53 and Peg3 promoter 4.
`CC12CCC(O)CC1CCC1C2CCC2(C)C(C3=CC(=O)OC3)CCC12O` (stereo not given) gave EWS-Fli block 67*, TRPM1 prom inh 68*, ABHD5-PLIN5 inh -2, Shn3 inh set2 1, PAX8 inh HTS 106*, Peg3 promoter 95* and DNA binder FP -8%.
For COC(=O)C1=C(C(=O)OC)SC2(S1)C(C(=O)OC)=C(C(=O)OC)Sc1c2ssc1=O the results were EWS-Fli block 45, TRPM1 prom inh 101*, ABHD5-PLIN5 inh 91*, Shn3 inh set2 98*, PAX8 inh HTS 26, Peg3 promoter 111*, ABHD5 PLIN5 conf 102* and HNF4 counter 112*.
For CN(C)c1ccc(/C=C/[N+](=O)[O-])cc1 the results were EWS-Fli block -1, TRPM1 prom inh 6, ABHD5-PLIN5 inh 71*, Shn3 inh set2 -15, PAX8 inh HTS -13, Peg3 promoter -17, ABHD5 PLIN5 conf 85* and HNF4 counter 82*.
`COC(=O)[C@H]1[C@H](CO)[C@H]2Cn3c(ccc(-c4ccccc4)c3=O)[C@@H]1N2S(=O)(=O)c1ccccc1C` gave EWS-Fli block 50 and PAX8 inh HTS 2.
Screening C=C1C(=O)OC2CC(C)C3C=CC(=O)C3(C)C(O)C12 (stereo not given) returned TRPM1 prom inh 100*, ABHD5-PLIN5 inh 79*, Shn3 inh set2 97*, Peg3 promoter 106*, ABHD5 PLIN5 conf 93* and HNF4 counter 90*.
Screening O=C(O)Cn1cc(C=C2C(=O)NC(=O)NC2=O)c2ccccc21 returned EWS-Fli block 19, TRPM1 prom inh 5, ABHD5-PLIN5 inh 32*, Shn3 inh set2 12, PAX8 inh HTS 18, Peg3 promoter 4, ABHD5 PLIN5 conf 12 and HNF4 counter 12.
For C=CCN1C(=O)/C(=C/c2ccc(Br)s2)C(=O)NC1=S the results were EWS-Fli block 10, TRPM1 prom inh 2, ABHD5-PLIN5 inh 7, Shn3 inh set2 2, PAX8 inh HTS 10 and Peg3 promoter 10.
`N#Cc1cccc(-c2ccc([C@H]3[C@H]4CN(C(=O)Cc5ccccc5)CCCCN4[C@H]3CO)cc2)c1` gave EWS-Fli block 5 and PAX8 inh HTS 30.
Screening COC(=O)[C@H]1[C@H](CO)[C@H]2Cn3c(ccc(-c4ccc(OC)cc4)c3=O)[C@@H]1N2C(=O)c1ccccc1F returned EWS-Fli block 4 and PAX8 inh HTS -2.
O=C(O)[C@H]1[C@H](CO)[C@H]2Cn3c(ccc(-c4ccncc4)c3=O)[C@@H]1N2C(=O)C1CCCCC1 was read as EWS-Fli block 1.
Screening COc1ccccc1-n1c(O)c(/C=C2\C=Nc3ccccc32)c(=O)[nH]c1=O returned EWS-Fli block 6, TRPM1 prom inh 12, ABHD5-PLIN5 inh 29*, Shn3 inh set2 5, PAX8 inh HTS -19, Peg3 promoter 24, ABHD5 PLIN5 conf 24* and HNF4 counter 28*.
For CN(C)CC(C(=O)Cc1ccccc1)c1ccccc1 (stereo not given) the results were EWS-Fli block 25, TRPM1 prom inh 41, ABHD5-PLIN5 inh 37*, Shn3 inh set2 95*, PAX8 inh HTS 104*, Peg3 promoter 101*, ABHD5 PLIN5 conf 16 and HNF4 counter 92*.
Screening Cc1ccc(S(=O)(=O)Oc2ccccc2C=C2C(=O)N(C)C(=O)N(C)C2=O)cc1 returned EWS-Fli block -20, TRPM1 prom inh -13, ABHD5-PLIN5 inh 35*, Shn3 inh set2 -6, Peg3 promoter -30, ABHD5 PLIN5 conf 71* and HNF4 counter 72*.
For COc1cc(/C=C2\C(=O)NC(=O)N(c3ccccc3)C2=O)c([N+](=O)[O-])cc1OC the results were EWS-Fli block 7, TRPM1 prom inh 6, ABHD5-PLIN5 inh 10, Shn3 inh set2 -2, PAX8 inh HTS 3 and Peg3 promoter -5.
Screening CCCCCCCn1c(=O)c(C(=O)Nc2cnccn2)c(O)c2ccccc21 returned EWS-Fli block 3, TRPM1 prom inh 55, ABHD5-PLIN5 inh 0, PAX8 inh HTS 13 and Peg3 promoter 29.
CN1C(=O)C(=Cc2cn(CC#N)c3ccccc23)C(=O)N(C)C1=O was read as EWS-Fli block 3, TRPM1 prom inh 20, ABHD5-PLIN5 inh 29*, Shn3 inh set2 -22, PAX8 inh HTS 20, Peg3 promoter -4, ABHD5 PLIN5 conf 23* and HNF4 counter 21*.
For C=CCN1C(=O)NC(=O)/C(=C/c2c(CCN(C)C(=O)c3ccccc3)cc3c(c2OC)OCO3)C1=O the results were EWS-Fli block -11, TRPM1 prom inh 2, ABHD5-PLIN5 inh 26*, Shn3 inh set2 8, Peg3 promoter 9, ABHD5 PLIN5 conf 9 and HNF4 counter 18*.
Screening O=C(Cc1ccccc1)N1CCCCN2[C@H](CO)[C@@H](c3ccc(C#Cc4ccccc4)cc3)[C@@H]2C1 returned PAX8 inh HTS 21.
`CCCNC(=O)Cn1cnc2sc(C(=O)N3CCC4(CC3)OCCO4)c(C)c2c1=O` gave EWS-Fli block 5, TRPM1 prom inh -15, ABHD5-PLIN5 inh -3, Shn3 inh set2 3, PAX8 inh HTS 8 and Peg3 promoter -2.
Cc1cc([N+](=O)[O-])c(Cl)cc1NC(=O)C(C)C was read as TRPM1 prom inh 3, ABHD5-PLIN5 inh -6, Shn3 inh set2 3, PAX8 inh HTS 6 and Peg3 promoter -9.

Source: PubChem (several laboratories)
